# Measured values from PubChem BioAssay AID1508600 (Functional Genomics Laboratory (NCATS/FGL), 2020).
# The campaign covered roughly 53,000 sequences. About 3,700 (7%) were called active.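 Rule for the calls: active = gene knockdowns whose robust z-score for IL-1 alpha signal is at least 2 or at most -2, so actives lie on both sides; inactive = the rest.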 Only a selection was taken, and actives are over-represented in it overall.
# Assay: Components of the Cytosolic LPS Sensing Pathway: Gene Identification via Genome-wide siRNA Screen;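 note: robust z of the log signal after scaling to non-targeting control siRNA wells of the plate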
# Conditions: RAW264.7 macrophages, IL-1a HTRF, actives lie on both sides, screened at 100 nM (by protocol), cells primed 5 h with Pam3CSK4 first
# How it was run: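 Cells (RAW264.7, 1×10^4 per well) were transfected with siRNA at 100 nM and cultured 48h at 37 degrees C. Pam3CSK4 was added for 5 hours; LipidA transfection followed for 24 hour. IL-1a was then measured by HTRF.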
row,Sequence,z-score
1,GGAGAAGGUGCUCAAGUUGTT against Henmt1,-2.45 (active)
2,GGAAACCAUCUUUGAACUUTT against Specc1l,0.54 (inactive)
3,CCGGUAUUUAGGAACUGCCTT against Irak2,-1.66 (inactive)
4,GUACAAGUGUGGACCCUUATT against Chchd2,0.409 (inactive)
5,GGUGUCCAGUCAAUAAGAGTT against Msx3,-0.0298 (inactive)
6,UAGGAACGCACCCAUACAATT against Fam89b,0.555 (inactive)
7,GGAAUACAAACUGCUGUACTT against Urgcp,0.138 (inactive)
8,GGCUAUUACCAUGGCCACUTT against Smim5,-2.85 (active)
9,GGCAGACAGAGGGUAAAAATT against Slc24a1,-0.956 (inactive)
10,GGAUGAACACUGUUACAAATT against Tusc3,0.352 (inactive)
11,GCAGCCUAUGGAAGAUCACTT against Tle4,2.8 (active)
12,GAUGCCUUUUAUGGGUGCATT against Olfr61,0.0552 (inactive)
13,GGUGACUAGGAAGAACACGTT against Tmem9b,1.99 (inactive)
14,GCAAUUACAGGAGGAAUUATT against Orc3,2.86 (active)
15,GCAAAAGACCAUCUGAGUGTT against Adig,0.375 (inactive)
16,GCAGAUCGCAAAAGAUCCUTT against Nppa,0.69 (inactive)
17,GGAGAAGGGCUUUUCUGUUTT against Gbp5,-0.729 (inactive)
18,GGAGAAAACCUAGAAAUUUTT against Galnt1,0.238 (inactive)
19,CGAUACUGUGCAAAGAAUCTT against Nepro,0.231 (inactive)
20,GCCAUGAAUCCUAUCCGCATT against Ephb3,-0.967 (inactive)
21,GCAAUGUGCACGAUGAUGATT against Pik3cg,-0.79 (inactive)
22,CGUUUGACCAAAACAGAAUTT against Fbxw10,0.709 (inactive)
23,CGGCUCGUUGAAGAACAAATT against Afap1,-1.32 (inactive)

row,Sequence,z-score
1,GGGAAAGCACUCCAACACATT against Frem1,-2.12 (active)
2,GCUGGGAGUAAAAUUGACUTT against Cenpj,-0.65 (inactive)
3,GGAUGCAUUUCUGAGCCACTT against Tacc2,-1.62 (inactive)
4,GGUAAAUCAAAUCACUGCCTT against Slamf1,0.316 (inactive)
5,CCAAUGGCGAGACAACUACTT against Aldoa,0.182 (inactive)
6,CGAUUCCAACAAGAAAGUGTT against Togaram2,0.649 (inactive)
7,GGCUAUACCUUGGUAGAUATT against Parvg,-1.19 (inactive)
8,GGAACAUCAUCAACCACUATT against Olfr911-ps1,-1.53 (inactive)
9,GGAAGCACAUAGAAGCCAATT against Defb11,-0.504 (inactive)
10,GGGUUUAAUCAUGAUAGAATT against Tet2,-0.583 (inactive)
11,GCUGGUUUCAUCCGCCAUATT against Dvl3,1.18 (inactive)
12,GCCUUAACCACAAUUAAAATT against Etfrf1,-0.578 (inactive)
13,GGAGUAAAGACAUUCAGGATT against Nlrp4f,0.716 (inactive)
14,GCACUAGCUAAUAAUGCAATT against Oxsm,-1.54 (inactive)
15,GAAUGCUCUGAGACUUUUATT against Cd300c2,-2.48 (active)
16,GGAGACAGAUGAAUGAACCTT against Tifab,0.0548 (inactive)
17,CCCAUCCAAUGCUUAUGUGTT against Scg5,-0.421 (inactive)
18,GGUUCACAGAAAUGGAUGATT against Zfp507,-2.91 (active)
19,GGUUUUUGUCCCAUCUUGGTT against Zc3h12d,0.228 (inactive)
20,GGACACAUUCGAAUGAACCTT against Mkrn2,0.0809 (inactive)
21,GGACUUCAGCAACUAUAGUTT against Ggt7,-0.631 (inactive)
22,GCCAAACUAUCAGAGAUGGTT against Slc38a7,0.0528 (inactive)
23,CCAGGAUUACAUCCGGACATT against Srbd1,-0.379 (inactive)

row,Sequence,z-score
1,GGCCAAUGCCCUUUUUUGATT against Spem2,0.427 (inactive)
2,GGCCUAUAGGUUGGGCUCUTT against Tonsl,-2.57 (active)
3,GGUUUAACUUUAAUGAUGGTT against Cacna1e,-1.39 (inactive)
4,GGUCCAAGUAAUGAACUCATT against Olfr155,-1.19 (inactive)
5,GCAGCUAAGAAGACCACUATT against Zfp185,2.15 (active)
6,GGAGUCUCCAAUGAAAUGUTT against Kcnma1,-0.464 (inactive)
7,CCACCUAAUUUAUUGCUGUTT against Mafk,0.745 (inactive)
8,GGGUGAUUUCUACCUUCAATT against D630003M21Rik,-0.496 (inactive)
9,GCUUACCUUGUUCUUAAAGTT against D2hgdh,-1.62 (inactive)
10,CCACUUAUAACUCAUAGUUTT against Ugt2b34,0.0725 (inactive)
11,GGAACAGAAGUCAAGUGGATT against Acsm5,2.69 (active)
12,GUUCAAGACGGAGAAGAGGTT against Gpr27,3.03 (active)
13,CGAUGACGAUGCCUAACCATT against Dgkeos,-2.34 (active)
14,GGAGCUGAAGCAAAGACAGTT against Svbp,-0.599 (inactive)
15,GGGCACCACAGAAAGGAAUTT against Olfr376,-0.525 (inactive)
16,GCCGGACUUCCCAUCUGUUTT against Srebf1,-0.784 (inactive)
17,GGCUCCUGUAAUGCUAACUTT against Zfp715,-0.191 (inactive)
18,GGCACUGGGCAAACAUUAATT against Ptprcap,1.09 (inactive)
19,GGAAACCCAAUAUCAAACUTT against Rnf138,0.252 (inactive)
20,GGAGAACUCUUUCAGAUUCTT against Stk36,0.957 (inactive)
21,GCAUCUGCAUUUUUUGCUATT against Prox1,1.29 (inactive)
22,GAUGCCCAAUGUGCAAAUGTT against Defa-rs12,1.06 (inactive)
23,GGCUUUUGGCUUCAACCCUTT against Slc39a14,-2.24 (active)
